# Screening results (PubChem)
# The sample as a whole holds a higher share of hits than the screen did.
# MBNL1-CUG inh – qHTS Assay for Inhibitors of MBNL1-poly(CUG) RNA binding | AID 2675, 2010 | hit rate 0.036% among 280,000 | TR-FRET MBNL1-His/biotin-(CUG)12 binding, 665/545 ratio | Potency, µM (doses to about 57.5 µM), for inactives: top-dose activity change, negative = inhibition, most hits filed as inhibitors | Muscleblind-like protein 1 (Homo sapiens), Q9NR56; active = well fitted inhibition curve with a large enough effect in the signal ratio, with a control signal flat, not every such curve was filed as active; inconclusive = small, poorly fitted or top-dose-only effect, or effect the other way, or a change in a side signal; inactive = no such curve, though single readings can be large or run the other way; the % refers to the signal ratio; note: potency is the fitted concentration of half-maximal effect; % is set by controls: 0 for no effect and ±100 for the full control effect
#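 TR-FRET readout: Ex 340 nm, 665/545 nm emission ratio, normalized to buffer-only (basal) and MBNL1-(CUG)12 controls. Complex of MBNL1-His with Biotin-(CUG)12, compounds 92 nM–58 uM, incubated 60 min at room temperature.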
# ClpP mod – qHTS Assay for Activators of ClpP | ATP-dependent Clp protease proteolytic subunit (Bacillus subtilis (strain 168)), P80244 | purified B. subtilis ClpP, FRET peptide cleavage, 20 min | Potency, µM (series often up to 57.5 µM), for the others: at the highest dose activity change, negative = active | hit rate 1.9% among 340,000; active = well fitted falling curve with a large enough effect; inconclusive = small, poorly fitted or top-dose-only effect; inactive = no such curve, though single readings can be large or run the other way; note: potency is the fitted concentration of half-maximal effect; the source files actives as falling curves though it sought activators and does not explain the sign; nearly all actives have a fitted effect of over 65% in size
#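 Purified B. subtilis ClpP, 10 microg/mL final in Tris/HCl pH8 with KCl, BSA, glycerol and Tween-20, cleaved an Abz/nitrotyrosine-quenched decapeptide. Fluorescence (ex 320, em 430) was read at 0 and 20 min at room temperature. Delta was normalized to 5.8 microM ADEP and DMSO/no-enzyme controls.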
# Rango complex inh – qHTS Assay for Inhibitors of Rango (Ran-regulated importin-beta cargo) - Importin beta complex formation; Importin subunit beta-1 (Homo sapiens), Q14974; Rango CFP/YFP FRET sensor + importin beta, 45 min; Potency, µM (series often up to 92.2 µM), for inactives: at the highest dose inhibition of complex formation; hit rate 0.031% among 340,000;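 note: potency is the fitted concentration of half-maximal effect; 0% = DMSO wells and 100% = buffer wells lacking importin beta; nearly all actives have a fitted effect of over 15% in size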
#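 FRET biosensor Rango (snurportin 1 IBB between N-terminal EYFP and C-terminal Cerulean), 50 nM in PBS/1 mM DTT/0.02% Tween-20/0.1% BSA, preincubated 5 min RT with compound; 0.125 microM importin beta added, 45 min RT, CFP/YFP FRET ratio read.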
# CBFb-RUNX1 inh – qHTS Assay for Compounds Blocking the Interaction Between CBF-beta and RUNX1 for the Treatment of Acute Myeloid Leukemia; Runt-related transcription factor 1 (Homo sapiens) + Core-binding factor subunit beta …; AlphaScreen CBFb-His/RUNX1-biotin binding, biochemical; Potency, µM (titrated, usually from 59.8 µM), inactives show top-dose activity, negative = inhibition, hits mostly inhibitors; 230,000 tested, under 10 active; AID 1477, 2009; active = well fitted curve in the direction sought with a large enough effect; inconclusive = small, poorly fitted or top-dose-only effect, or effect the other way, or another doubt; inactive = no such curve, though single readings can be large or run the other way; note: % of control where 0% means no effect
#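 Proteins preincubated together for 20 min at RT before compound addition; 15 min later, nickel and streptavidin beads were added and left 90 min prior to AlphaScreen measurement.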
# Rango dissoc inh – qHTS Assay for Inhibitors of RanGTP induced Rango (Ran-regulated importin-beta cargo) - Importin beta complex dissociation; Biochemical FRET Rango-importin beta, RanGTP-induced dissociation; Potency, µM (titrated, usually from 46.1 µM), inactives show at the highest dose activity change, negative = inhibition; hit rate 0.071% among 340,000; AID 540253, 2011; note: potency is the fitted concentration of half-maximal effect; % of control where 0% means no effect; nearly all actives have a fitted effect of over 45% in size
#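 Rango (0.1 uM)–importin beta (0.25 uM) complex; RanGTP-RCC1 trigger; 45 min RT; CFP/YFP FRET read.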
# The depositor's hits bear a star; i = inactive; u = inconclusive; x = no result given. Unless noted, calls come from the whole dose curve.
SMILES,MBNL1-CUG inh,ClpP mod,Rango complex inh,CBFb-RUNX1 inh,Rango dissoc inh
COc1ccc(OC)c(NC(=O)c2nc(SCc3ccccc3F)ncc2Cl)c1,x,2%,x,x,x
COc1cccc(N2C(=O)C(CC(=O)Nc3cccc(F)c3)N(C(C)C)C2=O)c1 (stereo unspecified),x,1%,x,x,x
OC1CCN(c2c3c(nc4cc(-c5ccc(Cl)cc5)nn24)CCC3)CC1,18%,14µM*,0%,1%,8%
CCOCCc1nn2c(=O)cc(COC(=O)c3ccc(NC(=O)c4cccs4)cc3)nc2s1,x,-4%,x,x,x
CCc1cccc(CC)c1NC(=O)CCS(=O)(=O)c1ccc2c(c1)CCN2C(C)=O,x,0%,x,x,x
Cc1cc(=O)oc2cc(OCCSCCN3CCCC3)ccc12,-10%,1%,-2%,-5%,1%
Cc1ccc2nc(-c3ccc(SCC(=O)Nc4nc(C)cs4)nc3)[nH]c2c1,10%,7.9µM*,-1%,1%,-10%
CCCCCCN(CCCCCC)c1ccc(/C=C/c2ccnc3ccccc23)cc1,x,-1%,x,x,x
NC(=O)c1sc2nc(N3CCOCC3)c3c(c2c1N)CCCC3,u,16µM*,-1%,2%,-24%
OC(CNCc1ccco1)COc1ccccc1 (stereo unspecified),5%,14µM*,-5%,-1%,-7%
Cn1c(=O)c2c(nc(Br)n2CC(=O)c2cccs2)n(C)c1=O,10%,28µM*,0%,3%,-14%
Cc1cc2cc3c(=O)[nH]c(=O)nc-3n(CC(O)C(O)C(O)CO)c2cc1C (stereo unspecified),x,35µM*,u,x,u
CCOC(=O)C1CCN(c2nc(N)c3c(N)nc(SCC(=O)O)cc3c2C#N)CC1,x,4%,u,-28%,u
CC1CCC/C(=C\Nc2ccccc2C(=O)O)C1=O (stereo unspecified),0%,22µM*,u,2%,-7%
CC(=O)Nc1ccc(Nc2nc(C)nc3c2oc2ccccc23)cc1,14%,14%,4%,5%,-6%
CCOc1ccc(NC(=S)N2CCc3cc(OC)c(OC)cc3C2COc2ccc3c(C)cc(=O)oc3c2)cc1 (stereo unspecified),56%,8.9µM*,0%,4%,-21%
CCCc1nc(NCc2ccco2)c(C#N)c2c1COC(C)(C)C2,13%,u,5%,5%,21%
Cc1ccc(S(=O)(=O)c2c(N)n(CC3CCOC3)c3nc4ccccc4nc23)cc1 (stereo unspecified),13%,13µM*,0%,16%,-19%
CCC1(C)Cc2nc3sc(C(=O)O)c(N)c3cc2CO1 (stereo unspecified),10%,-6%,u,4%,18µM*
Cn1nccc1NC(=O)Nc1ccccc1,u,-3%,3%,x,2%
CCOc1nc(-c2ccccc2)ccc1-c1noc(COc2ccccc2)n1,0%,u,-3%,27%,27%
O=C(Nc1ccc(F)cc1F)c1cc2nc3c(c(C(F)(F)F)n2n1)CCCC3,-7%,1%,2%,0%,3%
CCOC(=O)c1sc2nc(N3CCOCC3)c3c(c2c1N)CC(C)(C)N(C)C3,8%,7.1µM*,3%,5%,-15%
CCn1c(C(=O)NCc2cccc(Br)c2)cc2oc3ccccc3c21,x,4%,x,x,x
COc1ccc2cc(/C=N/NC(=O)c3ccc(CN(c4cccc(Cl)c4Cl)S(C)(=O)=O)cc3)c(Cl)nc2c1,i,18µM*,u,1%,-9%
CC(=O)Nc1ccc(NC(=O)c2ccc(NS(=O)(=O)c3cc(C(C)(C)C)cc(C)c3C)cc2)cc1,x,28µM*,2%,-16%,3%
COC(=O)c1cc(-c2c(C)oc3cc(OC)ccc3c2=O)c(C)o1,5%,1%,-5%,3%,0%
Cc1ccc2nc(SCC(=O)Nc3cccc(S(=O)(=O)N(C)C)c3)[nH]c2c1,-8%,1%,-1%,-4%,4%
Nc1ccccc1C(=O)NCc1ccccc1,3%,28µM*,2%,1%,-9%
